# Assay results: PubChem BioAssay (NCATS)
# Records with an inconclusive call do not appear. Unmarked numbers belong to inactive results. Active and inactive are the calls of the source. Calls come from the whole dose curve; as a rule, active = well fitted inhibition curve with a large enough effect; inconclusive = small, poorly fitted or top-dose-only effect; inactive = flat fitted curve, though single readings scatter.
# System: CP194
# Assay: qHTS profiling for inhibitors of Plasmodium falciparum proliferation (AID 504749); note: nearly all actives have a fitted effect of over 60% in size;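 for activity, negative = inhibition: 0% = DMSO vehicle and full inhibition = artemisinin control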
# Settings: P. falciparum in erythrocytes, SYBR Green DNA, 72 h; series mostly up to 28.7 µM; activity, negative = inhibition: at the top concentration
# In short: (§1)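 SYBR Green fluorescence (ex 485 nm, em 535 nm) reports parasite DNA after 72 h compound exposure of infected red cells at 0.3% parasitemia, 2.5% hematocrit; signal normalized to 0.29 uM artemisinin and vehicle wells.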
# Potency is the fitted concentration of half-maximal effect.
Compound,"activity, negative = inhibition",Potency
COC(=O)Nc1nc2ccc(C(=O)c3ccccc3)cc2[nH]1,-14.7% [at 12.8 µM],–
CC(C)(C#N)c1cc(Cn2cncn2)cc(C(C)(C)C#N)c1,0.0702%,–
O=C(O)c1cc(=O)[nH]c(=O)[nH]1,-3.89%,–
CNS(=O)(=O)Cc1ccc2[nH]cc(CCN(C)C)c2c1,2.02%,–
CCOc1cc(N)c(Cl)cc1C(=O)NCC1CN(Cc2ccc(F)cc2)CCO1 (stereo unspecified),–,12 µM (active)
CCC(C)(C)c1ccc(CC(C)CN2C[C@@H](C)O[C@@H](C)C2)cc1 (stereo partly specified),1.14%,–
CN(C)c1ccc(C(=C2C=CC(=[N+](C)C)C=C2)c2ccc(N(C)C)cc2)cc1,–,0.953 µM (active)
COc1ccc(C(=O)CC(=O)c2ccc(C(C)(C)C)cc2)cc1,-2.08%,–
CCc1cc(C(N)=S)ccn1,0.0923%,–
NC(=O)N1c2ccccc2CC(=O)c2ccccc21,-8.49%,–
Cc1nnc(NS(=O)(=O)c2ccc(N)cc2)s1,-1.09%,–
CCN(C)C(=O)Oc1cccc([C@H](C)N(C)C)c1,-3.91%,–
CNC1CCCN(c2c(F)cc3c(=O)c(C(=O)O)cn(C4CC4)c3c2OC)C1 (stereo unspecified),-2.64%,–
COc1cc(NCc2ccc3nc(N)nc(N)c3c2C)cc(OC)c1OC,–,2.69 µM (active)

# System: CP201
# Assay: as above
# Settings: P. falciparum in erythrocytes, SYBR Green DNA, 72 h; series mostly up to 28.7 µM; activity, negative = inhibition: at the top concentration
# In short: as §1
Compound,"activity, negative = inhibition",Potency
Cn1nnc2c(C(N)=O)ncn2c1=O,-7.6%,–
CC(C)OC(=O)C(C(=O)OC(C)C)=C1SC=CS1,-6.33%,–
CC1=NN(c2ccccc2)C(=O)C1,-8.46%,–
COC(=O)Nc1nc2ccc(Sc3ccccc3)cc2[nH]1,-1.49% [at 12.8 µM],–
CCc1c2c(nc3ccc(OC(=O)N4CCC(N5CCCCC5)CC4)cc13)-c1cc3c(c(=O)n1C2)COC(=O)[C@]3(O)CC,-2.06%,–
Cc1noc(NS(=O)(=O)c2ccc(N)cc2)c1C,-1.77%,–
CN1CCN(c2c(F)cc3c(=O)c(C(=O)O)cn4c3c2OCN4C)CC1,-2.47%,–
S=P(N1CC1)(N1CC1)N1CC1,1.24%,–
CC[C@H](NC(C)C)[C@H](O)c1ccc(O)c2[nH]c(=O)ccc12,0.647%,–
CC[C@H](C)C(=O)O[C@H]1C[C@@H](C)C=C2C=C[C@H](C)[C@H](CC[C@@H]3C[C@@H](O)CC(=O)O3)[C@H]21,-3.5%,–
CC(C)(Sc1cc(C(C)(C)C)c(O)c(C(C)(C)C)c1)Sc1cc(C(C)(C)C)c(O)c(C(C)(C)C)c1,-0.162% [at 12.8 µM],–
Cc1ncc([N+](=O)[O-])n1CCO,-0.15%,–
CCCc1cc(C(N)=S)ccn1,-3.79%,–
CCCN[C@H]1CCc2nc(N)sc2C1,-4.07%,–
COC(=O)Nc1nc2ccc(C(=O)c3ccccc3)cc2[nH]1,-15.1% [at 12.8 µM],–
CC(C)(C#N)c1cc(Cn2cncn2)cc(C(C)(C)C#N)c1,5.65%,–
COc1c(N2CCNC(C)C2)c(F)cc2c(=O)c(C(=O)O)cn(C3CC3)c12 (stereo unspecified),-9.84%,–
O=C(O)c1cc(=O)[nH]c(=O)[nH]1,4.8%,–
CNS(=O)(=O)Cc1ccc2[nH]cc(CCN(C)C)c2c1,2.61%,–
CCC(C)(C)c1ccc(CC(C)CN2C[C@@H](C)O[C@@H](C)C2)cc1 (stereo partly specified),-4.48%,–
CN(C)c1ccc(C(=C2C=CC(=[N+](C)C)C=C2)c2ccc(N(C)C)cc2)cc1,–,1.2 µM (active)
COc1ccc(C(=O)CC(=O)c2ccc(C(C)(C)C)cc2)cc1,-4.05%,–
NC(=O)N1c2ccccc2CC(=O)c2ccccc21,-11.9%,–
Cc1nnc(NS(=O)(=O)c2ccc(N)cc2)s1,1.62%,–
CCN(C)C(=O)Oc1cccc([C@H](C)N(C)C)c1,1.72%,–
CNC1CCCN(c2c(F)cc3c(=O)c(C(=O)O)cn(C4CC4)c3c2OC)C1 (stereo unspecified),-2.88%,–
COc1cc(NCc2ccc3nc(N)nc(N)c3c2C)cc(OC)c1OC,–,4.78 µM (active)
